# Records with an inconclusive call do not appear. A call without a number means that no potency is given here. Values without a mark were called inactive. The source made the active and inactive calls. The call rests on the fitted dose curve; in most records, active means well fitted inhibition curve with a large enough effect; inconclusive means small, poorly fitted or top-dose-only effect; inactive means no such curve, though single readings can be large or run the other way.
# Biological target: Rap guanine nucleotide exchange factor 3 (Homo sapiens) (UniProt O95398)
# Experiment: Counterscreen qHTS for antagonist of cAMP-regulated guanine nucleotide exchange factor 3 (EPAC1) (AID 1645888);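 further: fluorescence loss as bound BODIPY-GDP is released from Rap1B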
# Conditions: Rap1B-BODIPY-GDP nucleotide exchange, fluorescence; series mostly up to 154 µM
# How it was run: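 Rap1B–BODIPY-GDP (250 nM) with 50 uM GDP; compounds pin-transferred to 9.74 nM–152 uM final (activator) or from 7.32 nM upwards (inhibitor). Fluorescence Ex/Em 480/540 nm read at 5 and 30 min, then after adding cAMP or buffer, at room temperature.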
# Sequence of Rap guanine nucleotide exchange factor 3 (Homo sapiens) (O95398 whole entry, looked up): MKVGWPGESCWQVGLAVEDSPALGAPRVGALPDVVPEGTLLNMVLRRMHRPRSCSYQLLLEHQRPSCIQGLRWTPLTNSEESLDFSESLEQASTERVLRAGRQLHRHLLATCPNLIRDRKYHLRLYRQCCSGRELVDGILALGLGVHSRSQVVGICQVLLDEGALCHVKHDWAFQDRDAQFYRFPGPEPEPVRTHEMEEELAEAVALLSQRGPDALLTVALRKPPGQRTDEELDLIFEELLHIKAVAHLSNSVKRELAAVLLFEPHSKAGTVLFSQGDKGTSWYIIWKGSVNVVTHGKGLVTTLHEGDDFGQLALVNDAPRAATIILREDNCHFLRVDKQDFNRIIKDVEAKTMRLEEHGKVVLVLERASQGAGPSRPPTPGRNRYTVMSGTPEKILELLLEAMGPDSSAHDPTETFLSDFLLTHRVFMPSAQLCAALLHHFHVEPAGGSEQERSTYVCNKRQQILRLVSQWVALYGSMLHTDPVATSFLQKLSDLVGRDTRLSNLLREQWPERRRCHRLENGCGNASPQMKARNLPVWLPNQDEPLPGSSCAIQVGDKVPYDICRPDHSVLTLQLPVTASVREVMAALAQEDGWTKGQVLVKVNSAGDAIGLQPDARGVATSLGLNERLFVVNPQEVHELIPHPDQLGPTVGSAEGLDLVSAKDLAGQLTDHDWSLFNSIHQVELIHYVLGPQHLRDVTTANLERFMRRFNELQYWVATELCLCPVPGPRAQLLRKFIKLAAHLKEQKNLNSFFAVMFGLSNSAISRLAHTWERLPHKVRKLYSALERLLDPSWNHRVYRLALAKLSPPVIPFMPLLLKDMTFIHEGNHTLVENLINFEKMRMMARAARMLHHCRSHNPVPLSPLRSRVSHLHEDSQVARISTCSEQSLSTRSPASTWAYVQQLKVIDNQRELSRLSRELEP
Compound,Potency,"activity change, negative = inhibition"
CCN1CCN(c2ccc(S(=O)(=O)N3CCCCC3)cc2NC(=O)c2ccc([N+](=O)[O-])s2)CC1,inactive,
CCCN(CC(=O)Nc1ccccc1C)C(=O)C1CCN(c2ncnc3sc(C)c(C)c23)CC1,inactive,
CC(=O)C1=CCC(c2ccccc2Cl)N(S(=O)(=O)c2ccc(C)cc2)C1 (stereo not drawn),inactive,
Cc1ccc(S(=O)(=O)/N=C2\C=C(NS(=O)(=O)c3ccccc3)C(=O)c3ccccc32)c(C)c1,,-5.99% [at 30.8 µM]
CC(C)=CCc1c(O)ccc2c1OC(c1ccc(O)c(O)c1)CC2=O (stereo not drawn),inactive,
Clc1cccc(-c2nc3ccc(Cl)cn3c2Cc2ccsc2)c1,inactive,
CCC(=C(c1ccc(OC)cc1)c1ccc(OC)cc1)c1cn(CC(O)CN(CCO)CCO)c2ccccc12 (stereo not drawn),inactive,
CCOC(=O)c1ccc(NC(=O)c2c(N)n(Cc3ccccc3)c(=O)[nH]c2=O)cc1,inactive,
O=c1cc(CN2CCN(S(=O)(=O)c3cccc(Cl)c3)CC2)c2ccc(O)cc2o1,inactive,
Cc1cc(NC(=O)CS(=O)(=O)c2cn(Cc3cccc(Br)c3)c3ccccc23)no1,inactive,
CCOc1cnc(-c2c(-c3ccccc3Cl)noc2C)o1,inactive,
Cc1cc(C)c(Cn2cnc3ccccc32)c(C)c1,inactive,
Oc1ccc(NCc2ccccc2OCc2ccccc2Cl)cc1,inactive,
CCCCOC(=O)CCn1c(=S)oc2ccccc21,inactive,
CC(C)NC(=O)c1sc2nc(-c3cccs3)cc(-c3cccs3)c2c1N,inactive,
CCOC(=O)C1=C(C)N=c2s/c(=C/c3ccc(OCC(=O)O)cc3)c(=O)n2C1c1ccc(F)cc1 (stereo not drawn),inactive,
O=C1C(O)=C(O)C(=O)c2ccccc21,inactive,
Nc1ccc(C(=O)N2CCN(S(=O)(=O)c3ccc(Cl)s3)CC2)cc1[N+](=O)[O-],inactive,

# Source: PubChem BioAssay (NCATS)
